Our source for the outcome and AC50 values is PubChem BioAssay (EPA / NIEHS).

Molecules are shown by their SMILES. Active and inactive are the calls of the source. Rule for the calls: active = hit-call score of the fitted dose curve at least 0.9, where 1 is the maximum; inactive = score below 0.9.

Read-out in experiment [1]: Interleukin-1 alpha (IL1a), IL1A (gene 3552)
Put plainly: BSK_KF3CT_IL1a: BioMAP Diversity Plus: KF3CT Assay for Interleukin-1 alpha (IL1a) Biomarker Activity (AID 2283070). Conditions: primary human keratinocytes with fibroblasts; actives raise or lower the signal. In short, it runs like this: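 Human keratinocyte plus foreskin fibroblast primary co-culture, sampled 24 h after chemical dosing. IL-1a measured by ELISA; responses fitted bidirectionally against DMSO baseline (negative control), so gain or loss of signal both count.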

Read-out in experiment [2]: TIMP metallopeptidase inhibitor 2 (TIMP2), TIMP2 (gene 7077)
Put plainly: BSK_KF3CT_TIMP2: BioMAP Diversity Plus: KF3CT Assay for TIMP metallopeptidase inhibitor 2 (TIMP2) Biomarker Activity (AID 2283071). Conditions: primary human keratinocytes with fibroblasts; actives raise or lower the signal. In short, it runs like this: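 Cells: human keratinocytes co-cultured with foreskin fibroblasts. Treat with chemical, 24 h. Measure TIMP-2 by ELISA; fit curves bidirectionally vs DMSO baseline.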

Read-out in experiment [3]: C-C motif chemokine 2 (Homo sapiens) (UniProt P13500)
The experiment can be described thus: BSK_KF3CT_MCP1: BioMAP Diversity Plus: KF3CT Assay for Monocyte Chemoattractant Protein 1 (MCP1/CCL2) Biomarker Activity (AID 2283073). Conditions: primary human keratinocytes with fibroblasts; actives raise or lower the signal. In short, it runs like this:
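ELISA read-out of MCP-1, 24 h post-dose, in primary human skin keratinocytes co-cultured with fibroblasts. Parallel SRB staining monitors cytotoxicity; changes fitted both directions relative to DMSO.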

Read-out in experiment [4]: Matrix Metallopeptidase 9 (MMP9), MMP9 (gene 4318)
Put plainly: BSK_KF3CT_MMP9: BioMAP Diversity Plus: KF3CT Assay for Matrix Metallopeptidase 9 (MMP9) Biomarker Activity (AID 2283074). Conditions: primary human keratinocytes with fibroblasts; actives raise or lower the signal. In short, it runs like this: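 Keratinocyte plus foreskin fibroblast human primary skin co-culture was dosed with chemical and MMP-9 was quantified by ELISA 24 h later. Bidirectional curve fitting used DMSO as negative control and activity baseline.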

Read-out in experiment [5]: CD40, CD40 (gene 958)
Put plainly: BSK_LPS_CD40: BioMAP Diversity Plus: LPS Assay for CD40 Biomarker Activity (AID 2283076). Conditions: primary human HUVEC with PBMC; actives raise or lower the signal. In short, it runs like this:
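In the LPS system of human endothelial cells with peripheral blood mononuclear cells, CD40 levels were read by ELISA 24 h post-treatment. Signal changes in either direction were fitted against the DMSO baseline, with parallel SRB protein staining.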

Read-out in experiment [6]: Interleukin-8 (IL8), CXCL8 (gene 3576)
The experiment can be described thus: BSK_LPS_IL8: BioMAP Diversity Plus: LPS Assay for Interleukin-8 (IL8) Biomarker Activity (AID 2283078). Conditions: primary human HUVEC with PBMC; actives raise or lower the signal. In short, it runs like this:
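ELISA read-out of IL-8 after 24 h chemical treatment of LPS-activated endothelial/PBMC human primary co-cultures. Changes either up or down relative to DMSO; overt cytotoxicity checked by sulforhodamine B staining in parallel wells.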

The nature of experiment [7]: BSK_LPS_SRB: Viability Assessment in the BioMAP Diversity Plus: LPS Assay (AID 2283079).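 Note: total protein by sulforhodamine B absorbance as a cytotoxicity measure; measured one day after compound addition.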 Conditions: primary human HUVEC with PBMC. In short, it runs like this: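 SRB viability endpoint: cells fixed with 10% TCA, stained with 0.1% SRB, read at 560 nm, 24 h post-dose. HUVEC/PBMC co-culture; signal change in either direction scored relative to DMSO.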
A short description of experiment [8]: BSK_LPS_PGE2: BioMAP Diversity Plus: LPS Assay for Prostaglandin E2 (PGE2) Biomarker Activity (AID 2283082). Conditions: primary human HUVEC with PBMC; actives raise or lower the signal. In short, it runs like this: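 LPS-activated HUVEC/PBMC co-culture; cmpd dosed, 24 h; PGE2 by ELISA; bidirectional fit vs DMSO; SRB (0.1%, TCA-fixed, 560 nm) in parallel plates for overt cytotox.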

Read-out in experiment [9]: Macrophage colony-stimulating factor (MCSF), CSF1 (gene 1435)
Put plainly: BSK_LPS_MCSF: BioMAP Diversity Plus: LPS Assay for Macrophage colony-stimulating factor (MCSF) Biomarker Activity (AID 2283083). Conditions: primary human HUVEC with PBMC; actives raise or lower the signal. In short, it runs like this: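 Bidirectional fitting against DMSO was applied to M-CSF levels read by ELISA at 24 h post-dose. The system pairs human umbilical vein endothelium with peripheral blood mononuclear cells; parallel SRB staining tracked cytotoxicity.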

Read-out in experiment [10]: Tissue Factor, F3 (gene 2152)
The experiment can be described thus: BSK_LPS_TissueFactor: BioMAP Diversity Plus: LPS Assay for Tissue Factor Biomarker Activity (AID 2283084). As to conditions: primary human HUVEC with PBMC; actives raise or lower the signal. In short, it runs like this:
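Compound was added to an endothelial cell/PBMC co-culture, and after 24 h tissue factor (CD142) was read by ELISA. Gain or loss of signal was fitted against a DMSO baseline, and parallel SRB staining (560 nm) tracked overt cytotoxicity.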

Read-out in experiment [11]: Tumor necrosis factor (Homo sapiens) (UniProt P01375)
The experiment can be described thus: BSK_LPS_TNFa: BioMAP Diversity Plus: LPS Assay for Tumour Necrosis Factor alpha (TNFa) Biomarker Activity (AID 2283085).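 For AC50: TNFa protein level quantified by ELISA in the co-culture.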 As to conditions: primary human HUVEC with PBMC; actives raise or lower the signal. In short, it runs like this: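 Read-out is ELISA of TNFa in primary human endothelial cell–PBMC co-cultures at 24 h after compound. Activity in either direction was fitted against DMSO.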

Read-out in experiment [12]: Vascular cell adhesion molecule 1 (VCAM1), VCAM1 (gene 7412)
The experiment can be described thus: BSK_LPS_VCAM1: BioMAP Diversity Plus: LPS Assay for Vascular cell adhesion molecule 1 (VCAM1) Biomarker Activity (AID 2283086). Conditions: primary human HUVEC with PBMC; actives raise or lower the signal. In short, it runs like this:
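HUVEC + PBMC co-culture, LPS system; compound 24 h; VCAM-1 by ELISA; bidirectional fit vs DMSO control; parallel SRB (0.1%, TCA-fixed, 560 nm) for cytotoxicity.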

Read-out in experiment [13]: CD38, CD38 (gene 952)
The experiment can be described thus: BSK_SAg_CD38: BioMAP Diversity Plus: SAg Assay for CD38 Biomarker Activity (AID 2283087). As to conditions: primary human HUVEC with PBMC; actives raise or lower the signal. In short, it runs like this: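 Human HUVEC plus PBMC co-culture stimulated with superantigen; CD38 measured by ELISA 24 h after chemical dosing. Fluorescence read-out, bidirectional fit against DMSO; cytotoxicity tracked in parallel by SRB and Alamar Blue.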

Read-out in experiment [14]: CD40, CD40 (gene 958)
Put plainly: BSK_SAg_CD40: BioMAP Diversity Plus: SAg Assay for CD40 Biomarker Activity (AID 2283088). Conditions: primary human HUVEC with PBMC; actives raise or lower the signal. In short, it runs like this:
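CD40 is measured by fluorescence ELISA in an endothelial/PBMC primary human co-culture at 24 h post-dose. Fitting is bidirectional, DMSO baseline. Parallel SRB staining (560 nm) flags cytotoxicity.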

Read-out in experiment [15]: CD69, CD69 (gene 969)
Put plainly: BSK_SAg_CD69: BioMAP Diversity Plus: SAg Assay for CD69 Biomarker Activity (AID 2283089). As to conditions: primary human HUVEC with PBMC; actives raise or lower the signal. In short, it runs like this: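 ELISA, fluorescence read-out: CD69 on human umbilical vein endothelial cell + PBMC co-culture, 24 h post-dosing. Gain or loss of signal fitted bidirectionally against DMSO baseline.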

Read-out in experiment [16]: Monocyte Chemoattractant Protein-1 (MCP1), CCL2 (gene 6347)
Put plainly: BSK_LPS_MCP1: BioMAP Diversity Plus: LPS Assay for Monocyte Chemoattractant Protein-1 (MCP1) Biomarker Activity (AID 2283081). Conditions: primary human HUVEC with PBMC; actives raise or lower the signal. In short, it runs like this: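 Secreted MCP-1 read by ELISA at 24 h post-dosing in an LPS-activated co-culture of endothelial cells with peripheral blood mononuclear cells. Fits run in both directions, DMSO as baseline; parallel SRB staining tracks overt cytotoxicity.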

Read-out in experiment [17]: E-selectin (Homo sapiens) (UniProt P16581)
The experiment can be described thus: BSK_LPS_Eselectin: BioMAP Diversity Plus: LPS Assay for Eselectin Biomarker Activity (AID 2283077). As to conditions: primary human HUVEC with PBMC; actives raise or lower the signal. In short, it runs like this:
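E-selectin ELISA on LPS-stimulated endothelial cell/PBMC co-cultures, read 24 h post-treatment; gains and losses fitted against DMSO. Parallel SRB staining (0.1% SRB after 10% TCA fixation, 560 nm) flags overt cytotoxicity.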

Read-out in experiment [18]: Interleukin-1 alpha (IL1a), IL1A (gene 3552)
Put plainly: BSK_LPS_IL1a: BioMAP Diversity Plus: LPS Assay for Interleukin-1 alpha (IL1a) Biomarker Activity (AID 2283080). Conditions: primary human HUVEC with PBMC; actives raise or lower the signal. In short, it runs like this:
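Readout is IL-1a level by ELISA, 24 h post-dose, fitted as gain or loss relative to DMSO. System: LPS-activated human primary co-culture of vascular endothelium and peripheral blood mononuclear cells, with parallel SRB total-protein cytotoxicity.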

Sequence of Tumor necrosis factor (Homo sapiens) (P01375 whole entry, looked up): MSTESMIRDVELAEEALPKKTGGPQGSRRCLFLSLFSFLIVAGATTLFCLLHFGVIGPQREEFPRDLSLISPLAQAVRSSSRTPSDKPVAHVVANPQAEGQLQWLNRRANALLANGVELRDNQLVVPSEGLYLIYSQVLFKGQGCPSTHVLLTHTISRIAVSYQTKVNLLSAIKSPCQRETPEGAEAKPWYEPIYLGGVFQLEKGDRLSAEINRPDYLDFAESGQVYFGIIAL
Sequence of E-selectin (Homo sapiens) (P16581 whole entry, looked up): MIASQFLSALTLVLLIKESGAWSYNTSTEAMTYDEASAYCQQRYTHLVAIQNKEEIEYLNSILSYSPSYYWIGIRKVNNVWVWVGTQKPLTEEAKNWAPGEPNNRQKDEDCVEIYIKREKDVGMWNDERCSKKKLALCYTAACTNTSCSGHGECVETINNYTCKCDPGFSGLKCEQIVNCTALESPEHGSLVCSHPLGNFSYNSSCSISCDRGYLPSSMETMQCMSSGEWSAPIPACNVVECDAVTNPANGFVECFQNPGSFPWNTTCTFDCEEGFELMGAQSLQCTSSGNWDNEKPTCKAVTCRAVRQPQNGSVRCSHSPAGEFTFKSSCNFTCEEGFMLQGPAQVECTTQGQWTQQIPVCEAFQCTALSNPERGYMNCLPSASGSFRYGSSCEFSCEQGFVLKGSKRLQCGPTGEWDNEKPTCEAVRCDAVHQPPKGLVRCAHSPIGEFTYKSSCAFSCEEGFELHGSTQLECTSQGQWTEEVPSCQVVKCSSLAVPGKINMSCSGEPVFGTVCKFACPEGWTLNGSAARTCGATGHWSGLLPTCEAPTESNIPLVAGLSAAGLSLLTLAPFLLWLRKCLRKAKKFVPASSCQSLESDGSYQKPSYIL

Consider `CCCC(C)C(=O)OCC` (configuration not stated), for which the outcome in experiment [1], in [2], in experiment [3], in [4], in experiment [5] and in experiment [6] was inactive. Moreover, the outcome in experiment [7], in [8], in experiment [9], in experiment [10], in experiment [11] and in experiment [12] was inactive. Moreover, the result in experiment [13], in experiment [14] and in experiment [15] was inactive.
Consider `CC(C)[N+](C)(CCOC(=O)C1c2ccccc2Oc2ccccc21)C(C)C`, for which the result in experiment [1], in experiment [2], in experiment [3], in [4], in experiment [5] and in [6] was inactive. The result in [16], in experiment [8], in [9], in [10], in experiment [11] and in experiment [12] was inactive. The result in experiment [13], in [14] and in experiment [15] was inactive. Besides, the AC50 (commonly the concentration at which the activity in the assay is half-maximal) in experiment [7] was 3.97 µM (active).
As to `Cc1ccc([N+](=O)[O-])cc1N`, the result in experiment [1], in experiment [2], in [3], in [4], in experiment [5] and in experiment [17] was inactive. Also, the result in experiment [6], in [7], in experiment [8], in experiment [9], in experiment [10] and in experiment [11] was inactive. Moreover, the outcome in experiment [12], in experiment [13], in experiment [14] and in experiment [15] was inactive.
Regarding `CCc1cccc(C)c1N(C(=O)CS(=O)(=O)O)C(C)COC` (configuration not stated), the outcome in [1], in experiment [2], in experiment [3], in experiment [4], in experiment [5] and in experiment [17] was inactive. In addition, the result in [6], in experiment [7], in [8], in experiment [9], in [10] and in experiment [11] was inactive. The outcome in experiment [12], in experiment [13], in [14] and in experiment [15] was inactive.
For the molecule `CC(C)C(=O)OCCc1ccccc1`, the outcome in experiment [1], in experiment [2], in experiment [3], in [4], in experiment [5] and in experiment [6] was inactive. The result in experiment [7], in [16], in experiment [8], in experiment [9], in [10] and in experiment [11] was inactive. Also, the result in experiment [12], in experiment [13], in experiment [14] and in experiment [15] was inactive.
Turning to `Clc1cc(Cl)c(Cl)c(Cl)c1Cl`, the outcome in experiment [1], in experiment [3], in experiment [4], in [5], in [6] and in experiment [7] was inactive. The result in experiment [16], in experiment [8], in experiment [9], in experiment [10], in experiment [11] and in experiment [12] was inactive. In addition, the outcome in [13], in experiment [14] and in experiment [15] was inactive. Besides, the AC50 in experiment [2] was 20 µM (active).
As to `CC(C)c1cccc(C(C)C)c1N`, the outcome in experiment [1], in experiment [2], in experiment [3], in experiment [4], in [5] and in experiment [17] was inactive. Moreover, the result in [6], in [7], in experiment [18], in experiment [8], in experiment [9] and in [10] was inactive. The outcome in experiment [11], in [12], in [13], in [14] and in experiment [15] was inactive.
`O=C1CCCCCCCCCCCN1`: the result in experiment [1], in experiment [2], in experiment [3], in experiment [4], in experiment [5] and in experiment [6] was inactive. In addition, the outcome in experiment [7], in experiment [8], in [9], in [10], in experiment [12] and in experiment [13] was inactive. Also, the result in experiment [14] and in experiment [15] was inactive. In addition, the AC50 in [11] is 11.9 µM (active).
